Assay outcomes from PubChem BioAssay.
TRHR enhancer – TRH receptor (human) allosteric enhancement; 360,000 tested, 0.66% active; AID 493056; TRHR cells, fluo-8 calcium fluorescence, EC20 TRH enhancement; enhancement, % at 2 µM; P34981; in the data active means enhancement above about 30%; further: 0% is about no effect
Target sequence (P34981 whole entry, looked up): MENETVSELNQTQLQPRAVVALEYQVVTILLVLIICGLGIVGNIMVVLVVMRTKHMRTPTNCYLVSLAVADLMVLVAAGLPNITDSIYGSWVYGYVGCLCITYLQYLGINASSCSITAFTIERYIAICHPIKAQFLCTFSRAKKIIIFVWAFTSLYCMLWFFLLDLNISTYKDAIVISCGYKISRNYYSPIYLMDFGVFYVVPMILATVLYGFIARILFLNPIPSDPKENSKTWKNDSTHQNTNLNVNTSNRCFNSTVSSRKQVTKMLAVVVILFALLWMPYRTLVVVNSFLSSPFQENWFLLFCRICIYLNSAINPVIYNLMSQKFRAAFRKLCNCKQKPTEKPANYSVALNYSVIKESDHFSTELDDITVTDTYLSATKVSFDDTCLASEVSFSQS
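TRHR-expressing cells loaded with fluo-8 calcium dye were read kinetically (ex 480/em 530) during compound addition, then stimulated with an EC20 of TRH (10 nM final). Enhancement of the Gq-mediated intracellular calcium response was scored.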
D1 ag – human D1 receptor agonism; 360,000 tested, 1% active; AID 504660; activation, % at 2 µM; P21728; HEK293 T-REx D1 cells, calcium flux, agonist mode; further: 0% is about no effect
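Agonism was scored from calcium flux recorded over 180 s (1 read/s) after pintool compound addition, following a 10-cycle baseline. Cells were inducible force-coupled HEK293 TREx D1, plated overnight at 30 C and loaded with no-wash calcium dye.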
D1 antagonist – blocks dopamine activation of the human D1 receptor. HEK293 TREx D1 cells, calcium flux, dopamine EC80; active compounds read low. activity change, negative = inhibition, % at 10 µM. 360,000 tested, 3.2% active. P21728; in the data active means activity change below about -30%; further: on the % scale 0 is the no-effect control and ±100 the full control effect
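Tetracycline-induced HEK293 T-REx cells with force-coupled D1 receptor were loaded with a no-wash calcium dye. Compound was added after a 10 s baseline and read kinetically for 180 s; EC80 dopamine was then added and calcium flux followed another 180 s.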
USP1-UAF1 inh – blocks the human USP1/UAF1 deubiquitinase complex. O94782. recombinant USP1/UAF1, Ub-Rhodamine cleavage fluorescence. Potency, µM (series often up to 57.1 µM), for inactives: at the highest dose activity change, negative = inhibition, most hits filed as inhibitors. 390,000 tested, 0.23% active. AID 743255; active means well fitted inhibition curve with a large enough effect; inconclusive means small, poorly fitted or top-dose-only effect; inactive means no such curve, though single readings can be large or run the other way; further: potency means the concentration at half of the fitted maximal effect; on the % scale 0 is the no-effect control and ±100 the full control effect; nearly all actives have a fitted effect of over 60% in size
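USP1/UAF1 complex at 1 nM was preincubated with compound for 15 min at room temperature, then Ub-Rho substrate (150nM final) was added. Fluorescence (480/540 nm) was read kinetically, 6 reads every 60 seconds.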
D1 potentiator – human D1 dopamine receptor positive modulation | 360,000 tested, 0.036% active | potentiation, % at 10 µM | HEK293 TREx D1 cells, calcium flux, dopamine EC20 potentiation | AID 504651 | P21728; in the data active means potentiation above about 30%; further: 0% is about no effect
TRHR agonist – activates the human TRH receptor; TRHR cells, calcium flux fluo-8, FDSS agonist mode; activation, % at 2 µM; 360,000 tested, 0.18% active; P34981; further: 0% is about no effect
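TRHR-expressing cells loaded with fluo-8 calcium dye; 23 nL library compound pin-transferred, kinetic FDSS fluorescence (Ex 480/Em 530) recorded about 180 s for agonist-induced calcium release, before a 10 nM TRH EC20 addition for potentiator mode.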
* = called active by the depositor; ? = inconclusive; . = no result given; ! = not confirmed by another sample. A selection: hits, their analogues and other compounds. The true share with any hit is near 4.4%. Unless noted, no stated cut-off is given here; in the data, active means activation above about 30%; inactive means the rest.

SMILES | TRHR enhancer | D1 ag | D1 antagonist | USP1-UAF1 inh | D1 potentiator | TRHR agonist
N#Cc1cc2nc(O)c(O)nc2cc1[N+](=O)[O-] | -2 | 0 | 0 | 6% | -1 | 0
O=C(Nc1ccc2c(c1)OCO2)c1ccc2c(c1)OCO2 | 2 | 0 | 5 | -3% | -2 | -1
O=C(COC(=O)c1cc(S(=O)(=O)NCc2ccccc2)ccc1O)NCc1ccccc1 | 1 | 2 | -3 | -15% | 6 | 0
Cn1c2ccsc2c2cnn(Cc3ccccc3F)c(=O)c21 | -3 | 1 | -29 | . | -3 | -2
O=C1CCc2cc(S(=O)(=O)N3CCC(C(=O)NC4CCCC4)CC3)ccc2N1 | 8 | 0 | -31* | -21% | -4 | 0
COC(=O)c1ccc(NC(=O)Cc2ccc(F)cc2)cc1 | -9 | 0 | -30* | -7% | -4 | 1
COc1cc(/C=C(\NC(C)=O)C(=O)O)cc(OC)c1OC | -3 | 2 | -9 | -4% | -6 | 1
Cc1ccc(NC(=O)CN2C(=O)C3(SCC(=O)N3c3cccc(Cl)c3)c3ccccc32)cc1C (configuration not stated) | -5 | 0 | -9 | -20% | 0 | 1
C=CCn1c(=O)c(C(=O)OCC)c(O)c2ccccc21 | 6 | 2 | 3 | -12% | 4 | 0
CN1CCc2c(sc3c2C(=O)NC(c2ccccc2)N3)C1 (configuration not stated) | 3 | 11 | 23 | ? | -2 | 3
COc1cc(OC)c2c(-c3ccccc3)cc(=O)oc2c1C(CCN1CCOCC1)c1ccc2c(c1)OCO2 (configuration not stated) | . | . | . | -16% | . | .
CC(C)c1ccc(S(=O)(=O)N2CCN(CCC(=O)Nc3ccc(N(C)C)cc3)CC2)cc1 | 18 | 0 | -81* | -13% | -2 | -1
O=C(CCC(=O)OCC(F)(F)C(F)F)Nc1ccc(F)cc1F | 5 | 3 | -60* | -13% | -4 | 0
O=C(c1ccc([N+](=O)[O-])o1)N1CCN(c2nc3c(F)cc(F)cc3s2)CC1 | -2 | 3 | -31* | -24% | -7 | 0
O=C(CN1C(=O)COc2ccc(S(=O)(=O)NC3CCCC3)cc21)NCc1ccc(Cl)cc1 | 1 | 5 | 0 | -19% | -2 | 1
CCOc1ccc(C(c2c(O)cc(C)n(CCOC)c2=O)N2CCN(c3ccc(F)cc3)CC2)cc1 (configuration not stated) | 2 | 2 | 8 | -9% | -3 | 0
Cc1csc2nc(CNS(=O)(=O)N(C)C)cn12 | 6 | 1 | -72* | -20% | . | 0
O=[N+]([O-])c1cc(C(F)(F)F)cc([N+](=O)[O-])c1NCCNC(=S)Nc1ccc(Cl)c(Cl)c1 | -3 | 11 | -32* | -12% | 0 | 1
CCOC(=O)C1CCN(C(=O)c2c(C)nn(-c3ccc(F)cc3)c2-n2cccc2)CC1 | -2 | -1 | -8 | -20% | -2 | 0
COc1cccc(CNC(=O)c2cc(S(=O)(=O)N3CCCCCC3)cn2C)c1 | 9 | 3 | -1 | -9% | -1 | -1
Cc1ccc(C)c(N2CCN(CCCNC(=O)Cn3cccc3C(=O)c3ccccc3C)CC2)c1 | 8 | 26 | -36* | -8% | -6 | 0
COC1CCCN(Cc2cn(C)nc2-c2ccc(Oc3ccccc3)cc2)C1 (configuration not stated) | -4 | 2 | -2 | -7% | -2 | 0
Cn1c(-c2cccc(Br)c2)cnc1NCc1cccnc1 | 6 | 2 | -9 | -10% | -10 | -1
Oc1ccccc1-c1nc(NC2CCCC2)c2ccccc2n1 | 31* | 9 | -7 | -22% | -2 | -1
Cc1ccc(-n2c(C)c(C)c3c(NCCN(C)C)ncnc32)cc1 | -1 | 0 | -38* | -14% | -10 | 0
